Sampled rows, rich in hits. Any-hit rate of the full collection: about 3.6%.
GDH-TPI counter-1 – inhibits GDH-TPI coupling enzymes, artifact for Mtb FBA screen; GDH-TPI coupled enzyme counterscreen, NADH absorbance; inhibition, % at 4.8 µM; 360,000 tested, 1.2% active; in the data active = inhibition above about 30%;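 also: 0% = DMSO wells and 100% = wells lacking the enzyme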
Mtb hypoxia inh – Mtb hypoxia fluorescent reporter inhibition. 300,000 tested, 0.1% active. fluorescence inhibition, % (concentration not given with the values). M. tuberculosis hypoxia-regulated fluorescent reporter, fluorescence; in the data active = fluorescence inhibition mostly above about 23%, no sharp cut-off; inactive = mostly below about 17%
Mtb betalactam – beta-lactam sensitization of Mtb H37Rv; M. tuberculosis H37Rv growth with meropenem, percent inhibition; inhibition, % at 25 µM; 330,000 tested, 0.27% active;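 also: growth measured after seven days incubation then overnight dye step; 0% = bacteria only wells and 100% = bacteria with antibiotic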
Mtb FBA inh – inhibits M. tuberculosis FBA enzyme. 360,000 tested, 2.3% active. inhibition, % at 1 µM. purified M. tuberculosis FBA, fluorescence read-out. AID 588726; in the data active = inhibition above about 27%;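 also: 0% = vehicle and 100% = reference inhibitor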
Target sequence (P9WQA3 whole entry, looked up): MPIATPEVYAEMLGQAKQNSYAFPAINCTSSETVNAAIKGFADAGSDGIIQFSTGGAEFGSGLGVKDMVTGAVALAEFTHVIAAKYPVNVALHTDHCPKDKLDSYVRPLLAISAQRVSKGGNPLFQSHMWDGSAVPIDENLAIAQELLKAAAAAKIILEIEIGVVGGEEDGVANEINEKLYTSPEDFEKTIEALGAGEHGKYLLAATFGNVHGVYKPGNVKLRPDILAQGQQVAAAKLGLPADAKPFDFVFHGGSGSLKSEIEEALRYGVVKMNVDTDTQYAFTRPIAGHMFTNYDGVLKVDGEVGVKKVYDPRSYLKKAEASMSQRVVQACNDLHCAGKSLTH
DUSP3 inh – DUSP3 (human) phosphatase inhibition; P51452; recombinant VHR phosphatase, pNPP absorbance; inhibition, % at 13.3 µM; 290,000 tested, 0.52% active; in the data active = inhibition above about 50%
Target sequence (P51452 whole entry, looked up): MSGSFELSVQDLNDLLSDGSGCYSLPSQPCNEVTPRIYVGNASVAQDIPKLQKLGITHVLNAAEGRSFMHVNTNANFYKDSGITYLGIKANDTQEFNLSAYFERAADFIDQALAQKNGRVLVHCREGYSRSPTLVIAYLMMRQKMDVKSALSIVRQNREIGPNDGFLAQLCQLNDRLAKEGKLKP
Mtb FBA confirm – confirmation of M. tuberculosis fructose-bisphosphate aldolase inhibitors. 5,600 tested, 78% active. inhibition, % at 1 µM. AID 651616. shares compounds with Mtb FBA inh. purified M. tuberculosis FBA, fluorescence read-out; in the data active = inhibition above about 27%;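 also: 0% = vehicle wells and 100% = reference inhibitor wells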
GDH-TPI counter-2 – GDH-TPI inhibition counter-screen for FBA inhibitors; shares compounds with Mtb FBA inh; GDH-TPI coupled enzyme counterscreen, fluorescence; inhibition, % at 1 µM; 5,600 tested, 81% active; in the data active = inhibition above about 10%
GDH-TPI DR – counter-screen for M. tuberculosis FBA inhibitors: GDH-TPI dose response. IC50, µM. GDH-TPI coupled enzyme assay, fluorescence, artifact counterscreen. shares compounds with Mtb FBA inh. 170 tested, 79% active
Active calls of the source: *; nt = not tested or not shown; + = active, no number. Unless noted, no rule for the calls is given here.

SMILES	GDH-TPI counter-1	Mtb hypoxia inh	Mtb betalactam	Mtb FBA inh	DUSP3 inh	Mtb FBA confirm	GDH-TPI counter-2	others
CNC(=O)C1Cc2c(-c3ccc4c(c3)OCO4)ccnc2O1 (stereo not given)	6	nt	nt	60*	nt	97*	77*
Cc1ccc(S(=O)(=O)Nc2nc(C)cc(NN=Cc3ccc(O)cc3)n2)cc1	nt	-4	nt	nt	nt	nt	nt
CC(=O)N(C)C1(c2nnnn2CCOC(=O)Nc2ccc(Cl)cc2)CCCCC1	-15	2	-6	52*	-10	13	4
C=CCC(Cc1ccc(F)cc1)C(=O)OCC1CCCN1C(=O)C(CC=C)CC(=O)NC(CO)Cc1ccccc1 (stereo not given)	nt	6	nt	nt	nt	nt	nt
CCN(CC)CCNC(=O)CCc1c(C)nc2c(c(C)nn2-c2ccc(C)cc2)c1C	11	-6	0	41*	-3	8	-3
CC1=CC(C)[C@H](/C=N/n2c(=O)[nH]c3c([nH]c4ccc(C)cc43)c2=O)C(C)C1 (stereo not given in full)	1	nt	-3	53*	-5	-1	-3
CCOC(=O)C(=Cc1ccc(-c2ccsc2C(=O)OC)o1)C(=O)OCC	16	6	3	-1	45	nt	nt
C=CCOc1ccc(C2C(C#N)=C(N)N(Nc3ccccc3)C3=C2C(=O)CCC3)cc1OC (stereo not given)	10	6	89	29*	19	124*	91*
O=C(O)C1CCN(S(=O)(=O)c2cccs2)CC1	-2	4	-4	32*	1	57*	36*
CCCCn1c(NC(C)=O)c(C#N)c2nc3ccccc3nc21	11	10	0	59*	-9	96*	77*
O=C(Cc1ccccc1)NNc1c2ccccc2nc2ccccc12	9	11	3	25	9	nt	nt
Cc1cccc(NC(=O)C2CC(=O)N/C(=N/N=Cc3ccco3)S2)c1 (stereo not given)	nt	3	nt	nt	nt	nt	nt
COc1cccc(C2C3=C(CC(C)(C)CC3=O)Nc3cc4c(cc32)OCO4)c1 (stereo not given)	25	nt	8	15	6	nt	nt
CC1(C)CC(=O)C2=C(C1)N(CCN1CCOCC1)C1=C(C(=O)CC(C)(C)C1)C2c1ccc(Cl)cc1	10	5	-6	36*	18	15	4	GDH-TPI DR=4.6*
CCOC(=O)c1[nH]c2ccc(C)cc2c1NC(=O)CN1CCCCC1	15	nt	-11	21	17	nt	nt
COc1ccc2nc(C(c3ccc(C)cc3)n3c(-c4ccccc4Br)nc4ccccc43)[nH]c2c1 (stereo not given)	nt	nt	nt	52*	nt	+	+
CCCC(=O)Nc1ccc(-c2nc3ncccc3o2)cc1	30	-10	2	87*	22	21	17*
COC(=O)C1=C(c2cc3ccccc3o2)CC2CCC1N2C(=O)NCCO (stereo not given)	nt	10	nt	nt	nt	nt	nt
Cc1ccc(S(=O)(=O)N=C(c2ccccc2)N(C)S(=O)(=O)c2ccc(C)cc2)cc1	nt	10	nt	nt	nt	nt	nt
Cc1n[nH]c(C)c1CCN(C)Cc1cn(C)nc1-c1ccc2c(c1)OCCO2	1	2	3	2	4	nt	nt
Cc1ccsc1C1NC(=O)c2c(sc3c2CCN(C)C3)N1 (stereo not given)	12	5	9	44*	0	-5	-5
COc1ccc(C(=O)Oc2ccc3ccc(=O)oc3c2)cc1OC	7	7	25	41*	21	147*	107*
COc1cc2cc(CN(Cc3nnnn3Cc3ccccc3)CC3CCCO3)c(=O)[nH]c2cc1OC (stereo not given)	0	-2	nt	35*	-6	136*	144*
O=C(NCc1ccco1)c1cc2nc(-c3cccs3)cc(C(F)(F)F)n2n1	21	1	7	37*	28	3	-1
NC1=NN=C(N2N=C(c3ccccc3)CC2(O)C(F)(F)F)n2ncnc2C1 (stereo not given)	11	6	-2	17	22	nt	nt
SMILES	GDH-TPI counter-1	Mtb hypoxia inh	Mtb betalactam	Mtb FBA inh	DUSP3 inh	Mtb FBA confirm	GDH-TPI counter-2	others
CCN1C(=O)C2C(c3ccc(C)cc3)N3C(=O)N(c4cccc(Cl)c4)C(=O)[C@@]3(Cc3ccccc3)C2C1=O (stereo not given in full)	nt	-3	nt	nt	nt	nt	nt
CCN1C(=O)C2CCC3C(=NOC(C)c4cn(C(CO)Cc5ccccc5)nn4)CC(O)C(O)C3C2C1=O (stereo not given)	nt	-3	nt	nt	nt	nt	nt
Cn1c(=O)c2cc(NC(=O)NCc3ccc(Cl)cc3Cl)ccc2n1Cc1ccc(F)cc1	11	nt	nt	89*	nt	+	165*
O=C(O)c1cccc2sc3cc(Cl)ccc3c(=O)c12	13	6	-12	63*	nt	157*	126*
CN(C)c1ccc(NC(=O)Nc2ccc3c(c2)c(=O)n(C)n3Cc2ccc(Cl)cc2)cc1	11	nt	nt	7	nt	nt	nt
O=C(NCCCN1CCOCC1)c1ccc2c(c1)N(Cc1cccc(Cl)c1)C(=O)CS2	-2	5	-3	1	0	nt	nt
COc1ccc2nc(-c3ccccc3)cc(C(=O)OCC(=O)N3CCCCC3)c2c1	1	4	60	87*	nt	+	+
O=C(CCc1ccccc1)Nc1ccc(N2CCOCC2)cc1	9	3	6	3	-11	nt	nt
Nc1ccc(-c2cc(-c3ccc(N)cc3)nc(-c3ccccc3)n2)cc1	18	-3	2	39*	14	54*	28*
CSc1ccc(-c2cc3c(c4c2ccn4C)C2CCC3O2)cc1 (stereo not given)	nt	nt	nt	101*	nt	14	12*
CCOc1cc(C2C3=C(CCCC3=O)N(CC(=O)O)C3=C2C(=O)CCC3)ccc1OC	7	14	4	0	-22	nt	nt
Cn1ccc2c(-c3ccc(C(C)(C)C)cc3)cc3c(c21)C1CCC3O1 (stereo not given)	nt	nt	nt	11	nt	nt	nt
CCOC(=O)C1C2COc3cc(OC)ccc3C2N2C(=O)N(c3cccc(C)c3)C(=O)[C@@]12C (stereo not given in full)	nt	-4	nt	nt	nt	nt	nt
Cc1ccc2nc(-c3ccc(NC(=O)CCS(=O)(=O)c4ccccc4)cc3)sc2c1	3	7	2	44*	-24	-6	-6
CCN(CC)C(=O)[C@H]1C[C@H](CC(=O)NCc2ccc(OC)c(OC)c2)C(=O)N2CCc3c([nH]c4cc(-c5ccco5)ccc34)[C@]12C	16	-15	nt	46*	nt	144*	105*
COc1ccc(-c2nc(CCNC(=O)c3ccco3)cs2)cc1OC	-10	3	-7	26	-23	nt	nt
O=C(Cc1ccccc1)NNC(=O)Nc1ccc(Cl)c(Cl)c1	-5	6	2	2	4	nt	nt
Cc1cc(C)n(N=Cc2ccccc2)c(=O)c1C#N	nt	4	nt	nt	nt	nt	nt
CC(=O)NN1C(=O)c2ccccc2NC1c1ccco1 (stereo not given)	-2	nt	-1	32*	16	39*	23*
CCOC(=O)c1cnn(-c2ncnc3sc(C)c(C)c23)c1N	6	nt	-7	77*	15	84*	66*
CN(C)c1ccc(N2C(CC(=O)O)c3cc(C(F)(F)F)ccc3S2(=O)=O)cc1 (stereo not given)	nt	4	nt	nt	nt	nt	nt
Cc1ccc(CN2CCSc3ccc(C(=O)NCc4ccccn4)cc32)cc1	16	5	-4	66*	23	97*	67*
Cc1ccc(-c2cc(C(=O)NCCCn3ccnc3)c3ccccc3n2)s1	9	6	8	110*	7	154*	125*
Cc1ccc(OCc2cc(C(=O)NC3CCCCC3)no2)cn1	-3	-1	-4	-2	-3	nt	nt

High-throughput results from PubChem BioAssay.
